The structures appear in SMILES notation. The campaign covered roughly 39,000 compounds. About 3,300 (8.5%) were called active. What follows is part of a selection rich in actives, with near analogues and random picks from the rest.

This test has as its system HepG2. Nature of the test: cytotoxicity call (relative viability < 0.9). Particulars: 10 µM.
In the case of `CC(=O)OC1CCC2(C)C(CCC3(C)C2CCC24OC(=O)C5(CCC(C)C(C)C52)CCC34C)C1(C)C` (stereo not given), the cytotoxicity call was “inactive”. With `Cc1ccc(S(=O)(=O)Nc2ccc3c(c2)C(=O)N([C@@H](C)CO)C[C@H](C)[C@@H](CN(C)S(=O)(=O)c2ccc(F)cc2)O3)cc1` the entry was “inactive”; with `C[C@@H]1CN([C@@H](C)CO)C(=O)c2cccc(NC(=O)Nc3ccccc3)c2O[C@@H]1CN(C)Cc1ccc(C(F)(F)F)cc1`, “inactive”.

In the case of `CC(C)NC(=O)Nc1ccc2c(c1)C(=O)N([C@H](C)CO)C[C@H](C)[C@@H](CN(C)CC1CCCCC1)OCCCC[C@H](C)O2`, the cytotoxicity call was “inactive”. As to `Clc1ccc(C(Cn2ccnc2)OCc2ccsc2Cl)c(Cl)c1` (stereo not given), the cytotoxicity call is “inactive”.

Consider `C[C@@H]1CN([C@H](C)CO)C(=O)c2cc(NC(=O)Nc3cccc4ccccc34)ccc2O[C@@H]1CN(C)Cc1ccccc1`, for which the cytotoxicity call is “active”. With `COc1cc(C=Cc2ccc(O)cc2)cc(OC)c1` the entry was “active”; with `O=C(C[C@@H]1CC=CC[C@H](NC(=O)OCC2c3ccccc3-c3ccccc32)C(=O)O[C@@H](c2ccccc2)CNC1=O)N[C@@H](CO)Cc1ccccc1`, “inactive”; with `C[C@@H]1CN([C@H](C)CO)C(=O)CCCn2nncc2CO[C@@H]1CN(C)C(=O)Nc1cccc2ccccc12`, “inactive”. The entry for `C[C@H]1CN([C@@H](C)CO)C(=O)Cc2cc(NC(=O)Nc3cccc4ccccc34)ccc2O[C@@H]1CN(C)Cc1ccncc1` is “inactive”; for `Cc1noc(C)c1S(=O)(=O)Nc1ccc2c(c1)CC(=O)N([C@H](C)CO)C[C@@H](C)[C@H](CN(C)S(C)(=O)=O)O2` it is “inactive”. Take `C[C@@H]1CN([C@H](C)CO)C(=O)c2cc(NC(=O)Nc3ccc(F)cc3)ccc2O[C@@H](C)CCCCO[C@@H]1CN(C)Cc1ccc(C(=O)O)cc1`: the cytotoxicity call was “inactive”. The entry for `N[C@@H]1CC[C@@H](c2ccc(Cl)c(Cl)c2)c2ccccc21` is “active”; for `CCN(CC)c1ccc(N2CC=C[C@@]34O[C@@H]5/C=C\CCCOC(=O)[C@@H]5[C@H]3C(=O)N(CCCCCCO)[C@@H]4C2=O)cc1` it is “inactive”; for `COCC(=O)Nc1ccc2c(c1)C(=O)N(C)C[C@@H](OC)[C@H](C)CN(Cc1ccccc1F)[C@H](C)CO2` it is “inactive”.

Take `C[C@@H]1CCCCO[C@@H](CN(C)C(=O)NC2CCCCC2)[C@@H](C)CN([C@H](C)CO)C(=O)c2cc(NC(=O)c3ccccc3)ccc2O1`: the cytotoxicity call was “inactive”. For `CC1Cc2ccccc2N1NC(=O)c1ccc(Cl)c(S(N)(=O)=O)c1` (stereo not given), the cytotoxicity call is “inactive”. With `COc1ccc(S(=O)(=O)N(C)C[C@H]2Oc3ccc(NS(=O)(=O)c4cccs4)cc3C(=O)N([C@@H](C)CO)C[C@@H]2C)cc1` the entry was “inactive”. As to `C[C@@H]1CN([C@@H](C)CO)C(=O)Cc2cc(NC(=O)Nc3ccc(C(F)(F)F)cc3)ccc2O[C@H]1CN(C)Cc1ccccc1`, the cytotoxicity call was “inactive”.

Regarding `C[C@@H]1CN([C@@H](C)CO)C(=O)c2cc(NS(=O)(=O)c3ccc(F)cc3)ccc2O[C@@H](C)CCCCO[C@H]1CN(C)Cc1ccc2c(c1)OCO2`, the cytotoxicity call was “inactive”. With `C[C@@H]1CN([C@H](C)CO)C(=O)c2cc(NC(=O)Cc3ccccc3)ccc2O[C@H]1CN(C)Cc1ccc(Oc2ccccc2)cc1` the entry was “active”. As for `COC(=O)C(CC#Cc1ccc2c(c1)[C@]1(C(=O)N2)[C@H](c2ccccc2OCCO)N2[C@H](c3ccccc3)[C@H](c3ccccc3)OC(=O)[C@H]2[C@@H]1C(=O)N1CCc2cc(OC)c(OC)cc2C1)C(=O)OC`, the cytotoxicity call is “inactive”. The entry for `C[C@H]1CN([C@@H](C)CO)C(=O)c2cc(C#Cc3ccc(F)cc3)cnc2O[C@H]1CN(C)CC1CCOCC1` is “inactive”. The entry for `C[C@H]1CCCCO[C@@H](CN(C)C(=O)Nc2ccc(F)cc2)[C@@H](C)CN([C@@H](C)CO)C(=O)c2cc(NS(=O)(=O)c3ccccc3)ccc2O1` is “inactive”. The entry for `Cc1ccc(OC(=O)N(C)C[C@H]2OCc3ccccc3-c3ccccc3C(=O)N([C@H](C)CO)C[C@H]2C)cc1` is “inactive”. Take `C[C@H](CO)N1C[C@H](C)[C@@H](CN(C)Cc2ccc(Oc3ccccc3)cc2)Oc2ccc(NC(=O)CCC(F)(F)F)cc2CC1=O`: the cytotoxicity call was “active”. In the case of `C[C@@H]1CN([C@@H](C)CO)C(=O)c2cccc(NC(=O)NC3CCCCC3)c2O[C@@H]1CN(C)Cc1ccc(Oc2ccccc2)cc1`, the cytotoxicity call was “inactive”. Turning to `CO[C@H]1CN(C)C(=O)c2ccc(NS(=O)(=O)CC(F)(F)F)cc2OC[C@H](C)N(C(=O)c2ccc3c(c2)OCO3)C[C@H]1C`, the cytotoxicity call is “inactive”. With `CCS(=O)(=O)N1Cc2cc(C(=O)NCCOC)nc(-c3cccc(-c4ccncc4)c3)c2[C@H]1CCO` the entry was “inactive”; with `C[C@@H]1CN([C@@H](C)CO)C(=O)Cc2cc(NC(=O)Nc3ccc(C(F)(F)F)cc3)ccc2O[C@@H]1CN(C)Cc1ccncc1`, “active”; with `COc1ccc(NC(=O)Nc2ccc3c(c2)C(=O)N([C@@H](C)CO)C[C@@H](C)[C@H](CN(C)Cc2ccc(C(F)(F)F)cc2)OCCCC[C@H](C)O3)cc1`, “inactive”. Regarding `Cc1noc(C)c1NC(=O)Nc1ccc2c(c1)C(=O)N([C@@H](C)CO)C[C@H](C)[C@@H](CN(C)S(C)(=O)=O)O2`, the cytotoxicity call was “inactive”.

As for `CCc1nc2ccc(C(=O)Nc3cccc(OCC(=O)N(C)C)c3)cn2c1N(C)Cc1cc2ccccc2s1`, the cytotoxicity call is “inactive”. The entry for `CO[C@H]1CN(C)C(=O)c2cc(NC(=O)NC(C)C)ccc2OC[C@H](C)N(Cc2ccc(-c3ccccn3)cc2)C[C@@H]1C` is “active”.

`C[C@H]1CN([C@@H](C)CO)C(=O)Cc2cc(NS(=O)(=O)c3ccc(F)cc3)ccc2O[C@H]1CN(C)Cc1ccc(Cl)c(Cl)c1`: the cytotoxicity call is “active”. Consider `O=C(C[C@@H]1C=C[C@@H](NS(=O)(=O)c2ccccc2)[C@@H](CO)O1)NCc1ccncn1`, for which the cytotoxicity call was “inactive”. With `C[C@H](CO)N1C[C@H](C)[C@H](CN(C)C(=O)Nc2ccc(C(F)(F)F)cc2)Oc2ccc(NC(=O)Cc3cn(C)c4ccccc34)cc2C1=O` the entry was “inactive”. With `C[C@H]1CN([C@@H](C)CO)C(=O)c2cccc(NC(=O)c3cnccn3)c2O[C@@H]1CN(C)C(=O)Nc1ccc(F)cc1` the entry was “inactive”. The entry for `C[C@H](O)C#Cc1ccc2c(c1)O[C@H](CN(C)C(=O)Cc1ccccn1)[C@@H](C)CN([C@H](C)CO)S2(=O)=O` is “inactive”; for `C[C@H](CO)N1C[C@H](C)[C@H](CN(C)Cc2ccc(-c3ccccc3)cc2)Oc2ccc(NC(=O)c3ccncc3)cc2CC1=O` it is “inactive”. As to `C[C@@H]1CCCCO[C@H](CN(C)C(=O)Nc2ccc(F)cc2)[C@H](C)CN([C@H](C)CO)C(=O)c2cc(NS(=O)(=O)c3ccc(Cl)cc3)ccc2O1`, the cytotoxicity call was “inactive”. Consider `C[C@@H]1CN([C@H](C)CO)C(=O)c2cc(NS(=O)(=O)c3ccc(Cl)cc3)ccc2O[C@@H](C)CCCCO[C@H]1CN(C)S(=O)(=O)c1ccccc1`, for which the cytotoxicity call is “active”. The entry for `COc1ccc(NC(=O)Nc2ccc3c(c2)C(=O)N([C@H](C)CO)C[C@@H](C)[C@@H](CN(C)Cc2ccc(C(F)(F)F)cc2)OCCCC[C@H](C)O3)cc1` is “inactive”. For the compound `COc1ccc(C#Cc2ccc3c(c2)[C@]2(C(=O)N3)[C@H](C(=O)O)[C@H]3C(=O)O[C@H](c4ccccc4)[C@H](c4ccccc4)N3[C@@H]2c2ccccc2OCCO)cc1`, the cytotoxicity call was “inactive”. Turning to `CO[C@H](CN(C)S(=O)(=O)c1ccc(F)cc1)[C@H](C)CN([C@@H](C)CO)S(=O)(=O)c1cccc(Cl)c1`, the cytotoxicity call is “inactive”.

Regarding `C[C@H](CO)N1C[C@H](C)[C@H](CN(C)S(=O)(=O)c2ccc(Cl)cc2)OCc2ccccc2-c2c(n(C)c3ccccc23)C1=O`, the cytotoxicity call is “active”. With `C[C@@H]1CN([C@H](C)CO)C(=O)c2cc(-c3ccncc3)cnc2O[C@@H]1CN(C)S(=O)(=O)c1ccc(F)cc1` the entry was “inactive”. As for `COc1ccc(CN(CCN(C)C)c2ccccn2)cc1.O=C(O)C=CC(=O)O`, the cytotoxicity call is “inactive”.

Consider `COc1ccc(NC(=O)Nc2ccc3c(c2)C(=O)N([C@H](C)CO)C[C@@H](C)[C@@H](CN(C)C(=O)Cc2ccccc2)OCCCC[C@H](C)O3)cc1`, for which the cytotoxicity call is “inactive”. The entry for `COc1ccc(NC(=O)N(C)C[C@H]2Oc3c(NS(=O)(=O)c4cn(C)cn4)cccc3C(=O)N([C@@H](C)CO)C[C@H]2C)cc1` is “inactive”; for `O=C(C[C@H]1CC[C@H]2[C@@H](COC[C@@H](O)CN2S(=O)(=O)c2ccc(F)cc2)O1)N[C@H]1CCN(Cc2ccccc2)C1` it is “inactive”; for `C[C@H]1CN([C@@H](C)CO)C(=O)c2cc(NC(=O)Cc3ccccc3)ccc2O[C@H]1CN(C)S(=O)(=O)c1cn(C)cn1` it is “inactive”. With `C[C@@H]1CN([C@@H](C)CO)C(=O)c2cc(NS(=O)(=O)c3ccc(F)cc3)ccc2O[C@H]1CN(C)CC1CC1` the entry was “inactive”; with `C[C@H](CO)N1C[C@H](C)[C@@H](CN(C)C(=O)Nc2ccc(-c3ccccc3)cc2)OCc2ccccc2-c2c(n(C)c3ccccc23)C1=O`, “inactive”. The entry for `Nc1ccn[nH]1` is “inactive”; for `C[C@H]1CN([C@@H](C)CO)C(=O)Cc2cc(NC(=O)CCC(F)(F)F)ccc2O[C@H]1CN(C)Cc1ccc(Oc2ccccc2)cc1` it is “inactive”; for `COc1ccc(S(=O)(=O)N(C)C[C@@H]2OCCCC[C@H](C)Oc3ccc(NC(=O)c4ccccc4)cc3C(=O)N([C@@H](C)CO)C[C@H]2C)cc1` it is “active”. In the case of `C[C@H]1CN([C@@H](C)CO)C(=O)c2cc(C#CCN(C)C)cnc2O[C@@H]1CN(C)Cc1ccc2c(c1)OCO2`, the cytotoxicity call is “inactive”. The entry for `C=C[C@@H]1C[C@]1(NC(=O)[C@@H]1C[C@@H]2CN1C(=O)[C@H](C(C)(C)C)NC(=O)O[C@@H]1C[C@H]1CCCCCc1nc3ccc(OC)cc3nc1O2)C(=O)NS(=O)(=O)C1CC1` is “inactive”; for `COc1ccc(NC(=O)Nc2ccc3c(c2)C(=O)N([C@H](C)CO)C[C@@H](C)[C@H](CN(C)CC2CCCCC2)OCCCC[C@@H](C)O3)cc1` it is “active”; for `COC(=O)CNC(=O)/C=C/c1ccc(OC)cc1` it is “inactive”. `C[C@H](CO)N1C[C@H](C)[C@@H](CN(C)C)OCCCC[C@H](C)Oc2ccc(NC(=O)Nc3ccc(C(F)(F)F)cc3)cc2C1=O`: the cytotoxicity call was “inactive”.

Consider `C[C@H](CO)N1C[C@H](C)[C@@H](CN(C)C)Oc2ccc(NS(=O)(=O)c3ccc(Cl)cc3)cc2CC1=O`, for which the cytotoxicity call is “inactive”. As for `Cc1ccc2c(c1)C(=O)C[C@@H](c1ccc(Cl)cc1Cl)O2`, the cytotoxicity call is “inactive”. For the compound `C[C@@H]1CCCCO[C@H](CN(C)S(C)(=O)=O)[C@H](C)CN([C@@H](C)CO)C(=O)c2cc(NS(C)(=O)=O)ccc2O1`, the cytotoxicity call was “inactive”.

Regarding `COc1ccc(S(=O)(=O)Nc2ccc3c(c2)CC(=O)N([C@H](C)CO)C[C@@H](C)[C@H](CN(C)S(=O)(=O)c2cn(C)cn2)O3)cc1`, the cytotoxicity call is “inactive”. The entry for `C[C@@H]1CCCCO[C@H](CN(C)Cc2ccc(C(F)(F)F)cc2)[C@H](C)CN([C@H](C)CO)C(=O)c2cc(NC(=O)CCC(F)(F)F)ccc2O1` is “inactive”.

In the case of `CC(C)c1cn(CC[C@@H]2CC[C@H](N)[C@@H](CO)O2)nn1`, the cytotoxicity call is “inactive”.

On to `COc1ccc(S(=O)(=O)Nc2ccc3c(c2)C(=O)N([C@@H](C)CO)C[C@@H](C)[C@@H](CN(C)Cc2ccc(C(F)(F)F)cc2)OCCCC[C@H](C)O3)cc1`, for which the cytotoxicity call was “inactive”. With `COc1ccc(CN(C)C[C@@H]2OCCCC[C@H](C)Oc3ccc(NC(=O)Nc4ccc(F)cc4)cc3C(=O)N([C@H](C)CO)C[C@H]2C)cc1` the entry was “inactive”; with `C[C@@H]1CCCCO[C@@H](CN(C)C(=O)Nc2cccc3ccccc23)[C@@H](C)CN([C@@H](C)CO)C(=O)c2cc(NC(=O)NC3CCCCC3)ccc2O1`, “inactive”; with `C[C@@H]1CN([C@@H](C)CO)S(=O)(=O)c2ccc(C#CC(C)(C)O)cc2O[C@H]1CN(C)Cc1ccc(F)cc1`, “inactive”. With `C[C@@H]1CCCCO[C@H](CN(C)Cc2ccncc2)[C@H](C)CN([C@@H](C)CO)C(=O)c2cc(NC(=O)NC3CCCCC3)ccc2O1` the entry was “active”; with `C[C@@H]1CN([C@H](C)CO)C(=O)CCCn2nncc2CO[C@@H]1CN(C)S(=O)(=O)c1cccc(C#N)c1`, “inactive”; with `COc1ccc(NC(=O)N(C)C[C@H]2Oc3ccc(NC(=O)CCN4CCOCC4)cc3C(=O)N([C@@H](C)CO)C[C@H]2C)cc1`, “inactive”.

Values taken from the antibiotic and cytotoxicity screens of Wong et al. (2023).
